# Measured values from patent US20050164186, “Alteration of restriction endonuclease specificity by genetic selection” (published 2005).
# Biological target: T1, BstYI NN1 (K133N/S172N) (Bacillus stearothermophilus, K133N,S172N)
# T1 chain: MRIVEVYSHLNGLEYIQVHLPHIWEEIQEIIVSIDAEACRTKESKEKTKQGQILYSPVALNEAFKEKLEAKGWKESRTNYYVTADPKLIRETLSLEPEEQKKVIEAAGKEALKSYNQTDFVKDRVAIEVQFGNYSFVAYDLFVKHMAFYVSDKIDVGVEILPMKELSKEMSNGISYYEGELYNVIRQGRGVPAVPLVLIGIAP
# Experiment: cleavage_in_vitro; 60 C
# Details: label: radiolabel; dsDNA, one strand shown
sequence,measurement,value
AGATCC,cleavage activity,7 fold lower than AGATCT
